Assay [1] can be described thus: NCI Yeast Anticancer Drug Screen. Data for the rad50 strain (AID 155).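 Further: 0% = growth of vehicle-only cultures of the same strain.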 Particulars: S. cerevisiae rad50 strain growth inhibition; at 50.0 µM; hits give high values. In a few lines:
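Inhibition values express reduced yeast growth in compound-treated cultures relative to vehicle-treated controls.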

Assay [2] in a line: NCI Yeast Anticancer Drug Screen. Data for the mec2-1 strain (AID 157). Particulars: S. cerevisiae mec2-1 strain, at 50.0 µM, hits give high values. The essentials: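 Strain: mec2-1 (DNA repair/cell cycle alteration). Compound exposure, then growth measured; inhibition expressed relative to vehicle.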
The nature of assay [3]: NCI Yeast Anticancer Drug Screen. Data for the sgs1 mgt1 strain (AID 161).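 Further: 0% = growth of cultures given vehicle only.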 To be noted: S. cerevisiae sgs1 mgt1 strain, at 50.0 µM, hits give high values. The essentials: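 Genetically altered yeast, compound exposure, growth inhibition relative to vehicle.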
Assay [4] is described as follows: NCI Yeast Anticancer Drug Screen. Data for the cln2 rad14 strain (AID 165).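 Further: 0% = growth equal to vehicle treated cultures.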 To be noted: S. cerevisiae cln2 rad14 strain, at 50.0 µM, hits give high values. In a few lines: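 Compounds are applied to the cln2 rad14 yeast strain, and growth is then compared with that of vehicle-treated cultures to give inhibition.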
Assay [5] is described as follows: NCI Yeast Anticancer Drug Screen. Data for the bub3 strain (AID 167). To be noted: S. cerevisiae bub3 mutant strain, at 50.0 µM, hits give high values. In a few lines:
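Steps: expose the mutant yeast strain to compound; grow alongside vehicle-treated cultures; measure growth; express inhibition against the vehicle cultures.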

Assay [6] in a line: NCI Yeast Anticancer Drug Screen. Data for the mlh1 rad18 strain (AID 175). Particulars: S. cerevisiae mlh1 rad18 strain growth inhibition; at 50.0 µM; hits give high values. In a few lines:
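Read-out is yeast growth inhibition, calculated against vehicle-only controls. The compound was applied to a strain engineered with DNA damage repair alterations.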

Molecules are shown by their SMILES. This is part of a sample that, as a whole, favours compounds with a hit. Of some 79,000 tested, about 15% had one in any assay. A number with no mark means an inactive call. Active and inactive are the calls of the source. No stated cut-off is given here; in the data, active means growth inhibition above about 70%; inactive means the rest.

For the molecule `Cc1cccc(C)c1NC(=O)/C(=N/NC(N)=S)C(C)C(=O)c1ccc(Cl)cc1` (stereo unspecified), the growth inhibition is 12.6% in assay [1]; 6.35% in assay [2]; 19.6% in assay [3]; 13.3% in assay [4]; 4.5% in assay [5]; 22.3% in assay [6].
For `CCCCOC(=O)c1cc(/C=C\c2ccccc2)on1`, the growth inhibition is -12.9% in assay [1]; -2.45% in assay [2]; 3.1% in assay [3]; -69.6% in assay [4]; 30.6% in assay [5]; 9.25% in assay [6].
Consider `CS(=O)(=O)OC1C(OCc2ccccc2)OC(CO)C(O)C1O` (stereo unspecified), for which the growth inhibition in assay [1] is -6.1%; in assay [2] it was 2.15%; in assay [3] it was -10.1%; in assay [4], -55.6%; in assay [5], -1.6%; in assay [6], 0.55%.
Turning to `O=c1c(-c2ccccc2)coc2ccccc12`, the growth inhibition in assay [1] was -9%; in assay [2], 1.45%; in assay [3], 8.15%; in assay [4] it was -52%; in assay [5], -14.3%; in assay [6] it was 0.15%.
For `COc1ccc(CN2CCCN(Cc3ccc(OC)cc3OC)C2c2ccccc2)c(OC)c1`, the growth inhibition was 19.6% in assay [1]; 6.9% in assay [2]; 8.05% in assay [3]; 17.9% in assay [4]; -4.6% in assay [5]; 14.8% in assay [6].
Take `Cc1cc(-c2ccccc2)nc(Nc2nc3ccccc3o2)n1`: the growth inhibition in assay [1] is 9.2%; in assay [2], 1.1%; in assay [3] it was 10.6%; in assay [4], 6.35%; in assay [5], -9.45%; in assay [6], -2.3%.
On to `COC1=C(C(C2=C(OC)CC(C)(C)CC2=O)c2ccc3c(c2)OCO3)C(=O)CC(C)(C)C1`, for which the growth inhibition in assay [1] was 31.6%; in assay [2], 7.7%; in assay [3], -9.05%; in assay [4], 0.3%; in assay [5], -0.65%; in assay [6], 11.9%.
As to `CC1=NNC(=O)CC1C(O)c1ccc(F)cc1` (stereo unspecified), the growth inhibition in assay [1] is -33.5%; in assay [2], 1.4%; in assay [3], -10.1%; in assay [4], -2.35%; in assay [5], 0%; in assay [6], -1.85%.
Take `COc1c(C)c(=O)n2c3ccccc3n(C)c2c1C#N`: the growth inhibition in assay [1] is 19.5%; in assay [2], 10.3%; in assay [3], -18.4%; in assay [4] it was 8.55%; in assay [5], 0.85%; in assay [6] it was 14.8%.
Regarding `COC(=O)C1=C(C)NC(C)=C(C(=O)OC)C1c1ccc(NC(C)=O)cc1`, the growth inhibition was 4.7% in assay [1]; -3.7% in assay [2]; 13.3% in assay [3]; -6.25% in assay [4]; 5.25% in assay [5]; 10.9% in assay [6].
As for `CCSCC(N)C(=O)O` (stereo unspecified), the growth inhibition was -16.1% in assay [1]; 2.5% in assay [2]; 7.45% in assay [3]; -7.25% in assay [4]; 3.35% in assay [5]; -9% in assay [6].
As to `CCCCCCCCCCCCCC(=O)CCCC`, the growth inhibition was -9.7% in assay [1]; -8.4% in assay [2]; 2.2% in assay [3]; -22.5% in assay [4]; -2.45% in assay [5]; -18% in assay [6].
As to `CSC1=NC=C(C#N)C2=NC(c3c(F)cccc3Cl)NN12` (stereo unspecified), the growth inhibition in assay [1] was 30.3%; in assay [2], 7.65%; in assay [3] it was 35.3%; in assay [4], 26.2%; in assay [5], 24.6%; in assay [6], 26.8%.
As to `O=C1C(c2ccccc2)C(c2ccccc2)C(c2ccccc2)C1c1ccccc1` (stereo unspecified), the growth inhibition in assay [1] is 52%; in assay [2] it was 1.05%; in assay [3] it was 15.9%; in assay [4], 5.65%; in assay [5], -4.3%; in assay [6], 5.65%.
With `C=C1CC/C=C(\C)C(=O)C(O)C2C1CC2(C)C` (stereo unspecified), the growth inhibition in assay [1] is 14.9%; in assay [2], -13.7%; in assay [3], 67.2%; in assay [4], 16.4%; in assay [5], 23.9%; in assay [6], 78.8% (active).
Consider `O=c1c(Cc2ccccc2)coc2ccccc12`, for which the growth inhibition in assay [1] is 30.6%; in assay [2] it was 14.6%; in assay [3], 21.4%; in assay [4] it was -14.2%; in assay [5], 27.5%; in assay [6] it was -1.5%.
For the molecule `Cc1ccccc1I`, the growth inhibition is -15.2% in assay [1]; -32.3% in assay [2]; -3.2% in assay [3]; 9% in assay [4]; 0.5% in assay [5]; 9.2% in assay [6].
For the molecule `CCCCCCC1(/C=C/c2ccc(Cl)c(Cl)c2)OCCCO1`, the growth inhibition was 6.15% in assay [1]; 12.2% in assay [2]; 12.6% in assay [3]; -1.55% in assay [4]; 3.2% in assay [5]; 8.1% in assay [6].
Consider `CC1CN(Cc2ccccc2)CCC1N1CCCC1` (stereo unspecified), for which the growth inhibition in assay [1] was 24.8%; in assay [2], 11.8%; in assay [3], 27.6%; in assay [4], 29.4%; in assay [5] it was 23.2%; in assay [6], 21.4%.
Consider `ClC(c1ccccc1)(c1ccccc1)C(Cl)(c1ccccc1)c1ccccc1`, for which the growth inhibition in assay [1] is 45.9%; in assay [2], 5.05%; in assay [3] it was 24.1%; in assay [4] it was 11.8%; in assay [5], 4.6%; in assay [6] it was 26.9%.
Take `CC(C)CCC1(C2CCOCC2)NC(=O)NC1=O` (stereo unspecified): the growth inhibition in assay [1] is -9.85%; in assay [2], -6.6%; in assay [3] it was -4.85%; in assay [4], -26.6%; in assay [5], -7.55%; in assay [6] it was 0.95%.

The record behind these values is PubChem BioAssay (NCI).
